According to PubChem BioAssay (Tox21):
Values without a mark were called inactive. Results filed as inconclusive are left out. A call without a number means that no potency is given here. Activity calls are given as the source filed them. Unless noted, calls come from the whole dose curve; as a rule, active = well fitted curve in the direction sought with a large enough effect in the repeat runs; inconclusive = weak or mixed curves; inactive = flat fitted curve, though single readings scatter.

How the values were obtained:
[1] = qHTS assay to test for compound auto fluorescence at 535 nm (green) in HEK293 cells (AID 720680)
[2] = qHTS assay to test for compound auto fluorescence at 460 nm (blue) in HEK293 cell free culture (AID 720681)
In short: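 Blue fluorescence (Ex 405/Em 460 nm, triamterene-equivalent) was read immediately after pin transfer of compound or DMSO into medium (DMEM, 10% FBS) without cells.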

[3] = qHTS assay to test for compound auto fluorescence at 535 nm (green) in HEK293 cell free culture (AID 720682)
In short: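 Cell-free medium (DMEM, 10% FBS) receives compound or DMSO by pintool. Plate read directly at Ex 485/Em 535 nm. Signal converted to fluorescein equivalency.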

[4] = qHTS assay to test for compound auto fluorescence at 590 nm (red) in HEK293 cell free culture (AID 720683)
In short: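 Red-channel autofluorescence of compounds in culture medium (DMEM, 10% FBS), no cells, measured at 540/590 nm. Rose Bengal sodium is the reference fluorophore for equivalence.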

[5] = qHTS assay to test for compound auto fluorescence at 590 nm (red) in HepG2 cell free culture (AID 720684)
In short: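 Cell-free; medium MEM + 10% FBS; compound or DMSO added by pintool; read Ex 540/Em 590 nm; Rose Bengal sodium as red reference fluorophore.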

[6] = qHTS assay to test for compound auto fluorescence at 460 nm (blue) in HepG2 cell free culture (AID 720685)
In short: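 Cell-free plates of MEM plus 10% FBS received 23 nL compound or DMSO vehicle; blue-channel (405/460 nm) intensity scored against triamterene as reference fluorophore.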

[7] = qHTS assay to test for compound auto fluorescence at 535 nm (green) in HepG2 cell free culture (AID 720686)
[8] = qHTS assay to test for compound auto fluorescence at 460 nm (blue) in HepG2 cells (AID 720687)
In short: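 Blue-channel autofluorescence (Ex/Em 405/460 nm, triamterene-equivalent) was measured after 1 hr compound exposure at 37 C, 5% CO2. Cells were HepG2, plated overnight at 37 C in MEM plus 10% FBS.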

[9] = target: Glucocorticoid receptor (Homo sapiens) (UniProt P04150); assay: qHTS assay to identify small molecule agonists of the glucocorticoid receptor (GR) signaling pathway (AID 720691; active = well fitted activation curve with a large enough effect in the signal ratio in the repeat runs, not every such curve was filed as active; the % refers to the signal ratio)
Chain of Glucocorticoid receptor (Homo sapiens) (P04150 whole entry, looked up): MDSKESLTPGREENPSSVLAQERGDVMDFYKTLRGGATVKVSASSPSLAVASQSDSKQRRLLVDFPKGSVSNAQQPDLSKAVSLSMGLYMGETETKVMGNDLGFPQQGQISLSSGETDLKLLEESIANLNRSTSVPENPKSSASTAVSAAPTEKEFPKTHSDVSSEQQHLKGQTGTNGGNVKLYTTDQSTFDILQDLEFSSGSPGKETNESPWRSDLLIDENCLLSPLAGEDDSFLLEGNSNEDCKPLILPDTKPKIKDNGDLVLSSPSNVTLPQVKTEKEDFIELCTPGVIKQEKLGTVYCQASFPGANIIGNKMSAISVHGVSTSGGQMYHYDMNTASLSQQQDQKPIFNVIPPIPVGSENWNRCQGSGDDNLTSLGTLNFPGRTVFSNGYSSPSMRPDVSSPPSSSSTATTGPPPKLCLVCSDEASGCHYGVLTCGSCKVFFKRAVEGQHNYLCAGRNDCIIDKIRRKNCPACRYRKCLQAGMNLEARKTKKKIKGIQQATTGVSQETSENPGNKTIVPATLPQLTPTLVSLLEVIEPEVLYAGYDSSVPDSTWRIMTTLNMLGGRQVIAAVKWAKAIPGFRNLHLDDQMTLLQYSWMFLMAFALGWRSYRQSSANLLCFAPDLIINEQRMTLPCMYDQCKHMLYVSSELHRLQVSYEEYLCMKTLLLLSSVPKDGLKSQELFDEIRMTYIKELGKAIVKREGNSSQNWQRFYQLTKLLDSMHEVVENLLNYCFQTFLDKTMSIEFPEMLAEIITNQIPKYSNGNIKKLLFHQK
In short: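 HeLa GR-bla reporter line; cells pre-incubated 4 h, compound in DMSO 18 h at 37 C; LiveBLAzer B/G FRET substrate 2 h RT; fluorescence intensity read-out.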

[10] = target: Glucocorticoid receptor (Homo sapiens) (UniProt P04150); assay: qHTS assay to identify small molecule antagonists of the glucocorticoid receptor (GR) signaling pathway (AID 720692; active = well fitted inhibition curve with a large enough effect in the signal ratio in the repeat runs, not every such curve was filed as active; the % refers to the signal ratio; note: potency is the fitted concentration of half-maximal effect)
In short: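 Read-out: beta-lactamase FRET substrate fluorescence, 2 h at room temperature, in HeLa cells stably carrying a GRE-driven bla reporter. Compounds were co-incubated with 5 nM dexamethasone agonist (final) for 18 h at 37 C.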

| Compound | outcome [1] | Potency [2] | outcome [3] | outcome [4] | outcome [5] | Potency [6] | outcome [7] | Potency [8] | Potency [9] | Potency [10] | fluorescence, % of fluorescein [1] | fluorescence, % of fluorescent control [2] | activity change [3] | fluorescence, % of fluorescent control [4] | fluorescence, % of Rose Bengal [5] | fluorescence, % of fluorescent control [6] | fluorescence, % of fluorescent control [8] |
| --- | --- | --- | --- | --- | --- | --- | --- | --- | --- | --- | --- | --- | --- | --- | --- | --- | --- |
| CC(C)OC(=O)c1ccccc1C(=O)OC(C)C | inactive | inactive | inactive | inactive | inactive | inactive | inactive | inactive | inactive | inactive |  |  |  |  |  |  |  |
| CCCCCc1ccco1 | inactive | inactive | inactive | inactive | inactive | inactive | inactive | inactive | inactive | 31.9 µM (active) |  |  |  |  |  |  |  |
| c1ccc2sc(SSc3nc4ccccc4s3)nc2c1 | inactive | inactive | inactive | inactive | inactive | inactive | inactive | inactive | inactive | inactive |  |  |  |  |  |  |  |
| N[C@@H](Cc1cc(I)c(O)c(I)c1)C(=O)O | inactive | inactive | inactive | inactive | inactive | inactive | inactive | inactive | inactive | inactive |  |  |  |  |  |  |  |
| COC(=O)C1=C(C)NC(C)=C(C(=O)OC(C)(C)CN(C)CCC(c2ccccc2)c2ccccc2)C1c1cccc([N+](=O)[O-])c1 (stereo not given) | inactive | inactive | inactive | inactive | inactive | inactive | inactive | inactive | inactive | 6.74 µM (active) |  |  |  |  |  |  |  |
| CC(=O)N[C@@H](Cc1ccc(O)cc1)C(=O)O | inactive | inactive | inactive | inactive | inactive | inactive | inactive | inactive | inactive | inactive |  |  |  |  |  |  |  |
| C[C@@H]1[C@H](O)[C@@H](C)/C=C/C=C\C=C\C=C\C=C\C=C\C=C\[C@H](O[C@@H]2O[C@H](C)[C@@H](O)[C@H](N)[C@@H]2O)C[C@@H]2O[C@](O)(C[C@@H](O)C[C@@H](O)[C@H](O)CC[C@@H](O)C[C@@H](O)CC(=O)O[C@H]1C)C[C@H](O)[C@H]2C(=O)O (stereo in doubt) | inactive | inactive | inactive | inactive | inactive | inactive | inactive | inactive | inactive | 49 µM (active) |  |  |  |  |  |  |  |
| CC(C)CC(O)CC(C)C | inactive | inactive | inactive | inactive | inactive | inactive |  | inactive | inactive |  |  |  |  |  |  |  |  |
| OCC(CO)n1cnc(-c2ccc(F)cc2)c1-c1ccnc(Oc2ccccc2)n1 | inactive | inactive | inactive | inactive | inactive | inactive |  | inactive | inactive |  |  |  |  |  |  |  |  |
| CCCCCCCCCCCCCCCC(=O)OCC | inactive | inactive | inactive | inactive | inactive | inactive | inactive | inactive | inactive | inactive |  |  |  |  |  |  |  |
| O=C1NC(=O)c2cccc3cccc1c23 | inactive | inactive | inactive | inactive | inactive | inactive | inactive | inactive | inactive | inactive |  |  |  |  |  |  |  |
| O=C(O)CNC(=O)c1ccccc1I | inactive | inactive | inactive | inactive | inactive | inactive |  | inactive | inactive |  |  |  |  |  |  |  |  |
| CC(C)Cc1ccc(CC(=O)O)cc1 | inactive | inactive | inactive | inactive | inactive | inactive | inactive | inactive | inactive | inactive |  |  |  |  |  |  |  |
| CNS(=O)(=O)c1cc(C(=O)N2CCC(CCN3C4CCC3CC(n3c(C)nc5ccccc53)C4)(c3cccc(F)c3)CC2)c(Cl)cc1F (stereo not given) | inactive | inactive | inactive | inactive | inactive | inactive |  | inactive |  |  |  |  |  |  |  |  |  |
| COc1cc(NC(C)CCCN)c2ncccc2c1 (stereo not given) |  |  |  |  |  |  |  |  |  |  | -0.0105% [at 18.6 µM] | 1.01% [at 18.6 µM] | 0.0005% [at 18.6 µM] | -0.109% [at 18.6 µM] | 0.347% [at 18.6 µM] | 0.907% [at 18.6 µM] | 0.746% [at 18.6 µM] |
| COC(=O)CC(C(C)=O)C(=O)OC (stereo not given) | inactive | inactive | inactive | inactive | inactive | inactive | inactive | inactive | inactive | inactive |  |  |  |  |  |  |  |

| Compound | outcome [1] | Potency [2] | outcome [3] | outcome [4] | outcome [5] | Potency [6] | outcome [7] | Potency [8] | Potency [9] | Potency [10] | fluorescence, % of fluorescein [1] | fluorescence, % of fluorescent control [2] | activity change [3] | fluorescence, % of fluorescent control [4] | fluorescence, % of Rose Bengal [5] | fluorescence, % of fluorescent control [6] | fluorescence, % of fluorescent control [8] |
| --- | --- | --- | --- | --- | --- | --- | --- | --- | --- | --- | --- | --- | --- | --- | --- | --- | --- |
| CC(=O)C(=O)CC(C)C | inactive | inactive | inactive | inactive | inactive | inactive |  | inactive | inactive |  |  |  |  |  |  |  |  |
| O=S(=O)(O)CO | inactive | inactive | inactive | inactive | inactive | inactive | inactive | inactive | inactive | inactive |  |  |  |  |  |  |  |
| Cc1ccc(N(CCO)CCO)cc1 | inactive | inactive | inactive | inactive | inactive | inactive | inactive | inactive | inactive | inactive |  |  |  |  |  |  |  |
| CCCOC(=O)c1c(Cl)c(Cl)c(Cl)c(Cl)c1C(=O)OCCC | inactive | inactive | inactive | inactive | inactive | inactive | inactive | inactive | inactive | inactive |  |  |  |  |  |  |  |
| Nc1ccc(S(=O)(=O)NCc2ccccc2)cc1 | inactive | inactive | inactive | inactive | inactive | inactive | inactive | inactive | inactive | inactive |  |  |  |  |  |  |  |
| O=P(O)(O)Oc1ccccc1 | inactive | inactive | inactive | inactive | inactive |  |  | inactive | inactive |  |  |  |  |  |  |  |  |
| CC/C=C\C/C=C\C/C=C\CCCCCCCC(=O)OCC | inactive | inactive | inactive | inactive | inactive |  | inactive | inactive | inactive | 50.1 µM (active) |  |  |  |  |  |  |  |
| Oc1ccc2c(c1)Cc1ccccc1-2 | inactive | inactive | inactive | inactive | inactive | inactive |  | inactive |  | 19.5 µM (active) |  |  |  |  |  |  |  |
| O=C(O)CCC(=O)OC[C@@H](NC(=O)C(Cl)Cl)[C@H](O)c1ccc([N+](=O)[O-])cc1 | inactive | inactive | inactive | inactive | inactive |  | inactive | inactive | inactive |  |  |  |  |  |  |  |  |
| Cc1ccc(NC(=O)N(C)C)cc1NC(=O)N(C)C | inactive | inactive | inactive | inactive | inactive | inactive |  | inactive | inactive | inactive |  |  |  |  |  |  |  |
| COc1ccc(C(=O)NCc2ccc(OCCN(C)C)cc2)cc1OC | inactive | inactive | inactive | inactive | inactive |  | inactive | inactive | inactive | inactive |  |  |  |  |  |  |  |
| CC(C)c1ccc(C#N)cc1 | inactive | inactive | inactive | inactive | inactive |  | inactive | inactive | inactive | inactive |  |  |  |  |  |  |  |
| CSCC[C@H](NC(=O)[C@H](Cc1c[nH]c2ccccc12)NC(=O)CCNC(=O)OC(C)(C)C)C(=O)N[C@@H](CC(=O)O)C(=O)N[C@@H](Cc1ccccc1)C(N)=O | inactive | inactive | inactive | inactive | inactive | inactive |  | inactive | inactive | inactive |  |  |  |  |  |  |  |
| CCO[Si](C)(CCCOCC1CO1)OCC (stereo not given) | inactive | inactive | inactive | inactive | inactive | inactive |  | inactive | inactive | inactive |  |  |  |  |  |  |  |
| Cc1ccc2c(c1[N+](=O)[O-])C(=O)c1ccccc1C2=O | inactive | inactive | inactive | inactive | inactive |  | inactive | inactive |  |  |  |  |  |  |  |  |  |
